Screens: PubChem BioAssay, National Center for Advancing Translational Sciences (NCATS)
GALC G270D act – galactocerebrosidase G270D activity enhancement, cell-based | Potency, µM (series often up to 57.5 µM), actives largely listed as activators | actives 0.1% (n = 45,000) | 145M-Twi-hGALC-G270D cells, HMU-beta-Gal fluorescence, 48 h | P54803; also: potency is read from the fitted curve at half-maximal effect; 0% is about no effect; nearly all actives have a fitted effect of over 65% in size
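qHTS, 1536-well; 145M-Twi-hGALC-G270D cells (WT line also made) in DMEM/F12 + 10% FBS; compound incubation on live cells; HMU-β-gal 0.1 mM final, pH 5.2, NaTC; carbonate stop; fluorescence increase = enhanced residual activity.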
HTT promoter inh – HTT promoter inhibition. HEK293 HTT promoter firefly luciferase reporter, 24 h. Potency, µM (highest dose often 57.5 µM), for inactives: top-dose activity change, negative = inhibition, hits mostly inhibitors. actives 0.93% (n = 48,000); also: potency is read from the fitted curve at half-maximal effect; nearly all actives have a fitted effect of over 50% in size
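Luminescence was read after Dual-Glo reagent and a 10 min room-temperature incubation. Values were normalized to vehicle (0% activity) and zero RLU (-100% activity). Reporter HEK293 cells had been exposed to compounds (up to 57.5 uM final) for 24 h.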
FH mod – Identification of activators of human fumarate hydratase by quantitative high-throughput screening; AID 1347055, 2019; Potency, µM (top dose mostly 79.9 µM), for inactives: top-dose activity change, negative = inhibition, hits mostly inhibitors; FH coupled MDH/diaphorase resazurin fluorescence, 15 min; actives 0.22% (n = 54,000); Fumarate hydratase, mitochondrial (Homo sapiens), P07954; also: potency is read from the fitted curve at half-maximal effect; % is scaled to controls: 0 for no effect and ±100 for the full control effect; the screen sought activators but most active calls are inhibition curves; nearly all actives have a fitted effect of over 45% in size
HTT-AS promoter – activators of huntingtin-antisense promoter activity | HEK293 HTT-AS promoter firefly luciferase reporter, 24 h; response scale: percent change from vehicle, -100% = no light | actives 0.24% (n = 48,000) | Potency, µM (doses to about 57.5 µM), for inactives: top-dose activity change, positive = activation, actives largely listed as activators; also: potency is read from the fitted curve at half-maximal effect; nearly all actives have a fitted effect of over 55% in size
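Firefly luciferase readout (Dual-Glo, 10 min RT) after 24 h, 37 °C compound exposure (final up to 57.5 uM) of HEK293 reporter cells cultured 24 h beforehand; PTC124 at 50 uM final as control inhibitor; activity scaled vehicle 0%, zero RLU -100%.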
DRV1 agonist – GPR32 (DRV1) agonism, beta-arrestin recruitment; O75388; CHO-K1 GPR32 beta-arrestin PathHunter luminescence, 90 min; zero percent set by DMSO-only wells; activation, % at 76.9 µM; actives 2.5% (n = 48,000);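 active = activation of at least 60% and not above a set upper limit, about 1 call in 100 departs from these limits; inconclusive = activation of 40% to 60%, or above that upper limit; inactive = activation under 40%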; also: 0% is about no effect
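Engineered CHO-K1 line co-expressing GPR32-ProLink and EA-beta-arrestin. Compound treatment lasted 90 min at 37 °C. Luminescence was recorded after 1 h with substrate at ambient temperature, relative to DMSO basal wells.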
NTMT1 inhibitor – NTMT1 methyltransferase inhibition | AID 1645870 | Potency, µM (doses to about 114 µM), for the others: top-dose activity change, negative = inhibition, usual class: inhibitors | actives 2.5% (n = 59,000) | NTMT1 MTase-Glo SAH luminescence, purified enzyme | Q9BV86;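 also: potency is read from the fitted curve at half-maximal effect; plate controls were DMSO vehicle for no effect and no enzyme for full effect; nearly all actives have a fitted effect of over 65% in size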
Target sequence (Q9BV86 whole entry, looked up): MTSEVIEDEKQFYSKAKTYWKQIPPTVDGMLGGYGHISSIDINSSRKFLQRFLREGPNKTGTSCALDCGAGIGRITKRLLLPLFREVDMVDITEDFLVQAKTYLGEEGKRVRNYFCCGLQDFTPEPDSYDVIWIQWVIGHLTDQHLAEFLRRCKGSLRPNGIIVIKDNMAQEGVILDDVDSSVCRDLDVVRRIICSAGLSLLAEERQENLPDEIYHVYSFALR
DYRK1A inh-1 – inhibitors of human DYRK1A kinase; shares compounds with NTMT1 inhibitor; recombinant DYRK1A, Kinase-Glo ATP depletion luminescence; actives 80% (n = 100); Potency, µM (doses to about 76.9 µM), for the others: at the highest dose activity change, negative = inhibition, hits mostly inhibitors
CLK4 inh-1 – confirmation of human CLK4 kinase inhibitors, SAR round 2; AID 493204; actives 90% (n = 90); Potency, µM (series often up to 76.9 µM), inactives show at the highest dose activity, negative = inhibition, actives largely listed as inhibitors; recombinant Clk4, Kinase-Glo ATP luminescence, 4.5 h; shares compounds with NTMT1 inhibitor
CLK4 inh-2 – CLK4 kinase inhibition, SAR round 2; shares compounds with NTMT1 inhibitor; Reaction Biology kinase assay, 10 uM ATP; Potency, µM, usual class: inhibitors; actives 100% (n = 65); AID 504421; calls by dose curve
DYRK1A inh-2 – DYRK1A kinase inhibition; Reaction Biology kinase assay, 10 uM ATP; AID 504424; Potency, µM, actives largely listed as inhibitors; actives 90% (n = 65); shares compounds with NTMT1 inhibitor;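 active = compounds that showed inhibition of Dyrk1a and received a fitted potency; inactive = compounds that showed no inhibition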
CLK2 inh – inhibitors of human CLK2 kinase; shares compounds with NTMT1 inhibitor; Potency, µM, actives largely listed as inhibitors; actives 90% (n = 65); Reaction Biology kinase assay, 10 uM ATP;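 active = compound that inhibits Clk2 kinase in the dose series, with an IC50 potency reported; inactive = no inhibition seen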
CLK3 RBC – inhibitors of human CLK3 kinase | shares compounds with NTMT1 inhibitor | recombinant CLK3 kinase assay, 10 uM ATP | Potency, µM, most hits filed as inhibitors | actives 40% (n = 65);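 active = compounds that inhibited Clk3 enough in the ten-dose series to give a half-maximal potency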
DYRK1B RBC – DYRK1B kinase inhibition; Potency, µM, hits mostly inhibitors; AID 504429; actives 80% (n = 65); shares compounds with NTMT1 inhibitor; Recombinant Dyrk1b kinase assay, 10 uM ATP;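 active = compounds whose dose response shows an inhibitor phenotype against the kinase Dyrk1b; inactive = compounds showing no inhibitor phenotype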
CLK1 RBC – CLK1 kinase inhibition; shares compounds with NTMT1 inhibitor; recombinant Clk1 kinase assay, 10 uM ATP; Potency, µM, most hits filed as inhibitors; actives 90% (n = 65);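 active = compounds that block the splicing kinase Clk1 enough to give a fitted half-inhibition concentration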
NNMT counter – counter-screen for NTMT1 inhibitors: human NNMT inhibition. shares compounds with NTMT1 inhibitor. AID 1645878. actives 10% (n = 120). Potency, µM (doses to about 57.1 µM), for inactives: top-dose activity, negative = inhibition, usual class: inhibitors. NNMT MTase-Glo luminescence, SAH detection
Target sequence (P40261 whole entry, looked up): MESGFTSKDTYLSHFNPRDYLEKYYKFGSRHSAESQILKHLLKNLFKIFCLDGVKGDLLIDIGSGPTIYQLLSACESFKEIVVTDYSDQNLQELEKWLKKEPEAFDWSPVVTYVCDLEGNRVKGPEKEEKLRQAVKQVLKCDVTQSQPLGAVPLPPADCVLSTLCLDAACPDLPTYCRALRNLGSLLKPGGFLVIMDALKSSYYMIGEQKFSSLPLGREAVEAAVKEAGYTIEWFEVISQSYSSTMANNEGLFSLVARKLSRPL
* hit, by the source's call; i = inactive; ? = inconclusive; nt = not tested or not shown; ! = a repeat was not active; [ ] = remark or other dose. A selection: hits, their analogues and other compounds. The true share with any hit is near 4.7%. Unless noted, calls follow the shape of the dose curve; as a rule, active = well fitted curve in the direction sought with a large enough effect; inconclusive = small, poorly fitted or top-dose-only effect, or another doubt; inactive = no such curve, though single readings can be large; an effect the other way counts as inactive or inconclusive.

SMILES	GALC G270D act	HTT promoter inh	FH mod	HTT-AS promoter	DRV1 agonist	NTMT1 inhibitor	NNMT counter	others
Cc1nnc(NC(=O)c2ccccc2)s1	i	62%	-4%	?	-3	-2%	nt
O=C(Nc1ccc(F)c(C(F)(F)F)c1)Nc1nnc(-c2ccncc2)o1	nt	nt	nt	nt	nt	14%	nt
O=C(O)c1ccc(-c2ccc3ncnc(N4CCOCC4)c3c2)o1	nt	nt	nt	nt	nt	-1%	nt	CLK4 inh-1=0.65µM*;CLK4 inh-2=3*;DYRK1A inh-2=45µM*;CLK2 inh=33µM*;CLK3 RBC=i;DYRK1B RBC=34µM*;CLK1 RBC=46µM*
CCc1ccc(NC(=O)C2CCN(c3nc(-c4ccc(OC)cc4)no3)CC2)cc1	i	?	9%	-48%	-7	-4%	nt
CC(=O)O[C@H]1[C@H](O[C@H]2CC[C@]34C[C@]35CC[C@]3(C)[C@@H]([C@@]6(C)CC[C@@H](C(C)(C)O)O6)[C@@H](O)C[C@@]3(C)[C@@H]5C[C@H](O[C@@H]3O[C@H](CO)[C@@H](O)[C@H](O)[C@H]3O)[C@H]4C2(C)C)OC[C@@H](OC(C)=O)[C@@H]1O	nt	nt	1%	nt	nt	-6%[57.5 µM]	nt
O=C(Nc1ccc2nc(SCCOc3ccccc3Cl)sc2c1)c1ccc2c(c1)OCO2	i	-34%	-4%	-36%	-1	8%	nt
CCS(=O)(=O)N1CCN(c2ccc(Nc3ncc(C(N)=O)c(NC4CC4)n3)cc2)CC1	nt	nt	1%	nt	nt	?	nt
CCOc1ccc(Nc2nc(-c3c(C)nc4ccccn34)cs2)cc1	nt	-27%	-8%	-37%	nt	-9%	?
c1nc(OCc2cnc[nH]2)c2cc(-c3ccc4c(c3)OCO4)ccc2n1	nt	nt	nt	nt	nt	-10%	nt	DYRK1A inh-1=8.2µM*
CCC(=O)Nc1cc(-c2nc3cc(C)cc(C)c3o2)ccc1C	i	47%	-2%	?	-21	3%	nt
CCOC(=O)c1ccoc1-c1ccc2ncnc(NCc3ccc(C)o3)c2c1	nt	nt	nt	nt	nt	?	nt	DYRK1A inh-1=23µM*
COc1cc2ncnc(Nc3ccc(F)c(Cl)c3)c2cc1NC(=O)/C=C/CN1CCCCC1	nt	nt	0%	nt	nt	8.9µM*	?
C=C1C(O)C[C@@H]2C(C(=O)O)=CO[C@@H](O[C@@H]3O[C@H](CO)[C@@H](O)[C@H](O)[C@H]3OC(=O)c3ccc(O)cc3)[C@H]12 (stereo not given in full)	nt	nt	0%[53.3 µM]	nt	nt	12%[29.8 µM]	nt
C[C@@H]1O[C@@H](OC[C@H]2O[C@@H](OCC3CCC4CC3C4(C)C)[C@H](O)[C@@H](O)[C@@H]2O)[C@H](O)[C@H](O)[C@H]1O (stereo not given in full)	nt	nt	21%[53.3 µM]	nt	nt	-8%[29.8 µM]	nt
CC(O)c1ccc(-c2ccc3ncnc(N4CCOCC4)c3c2)o1 (stereo not given)	nt	nt	nt	nt	nt	?	nt	CLK4 inh-1=0.41µM*;CLK4 inh-2=1.9*;DYRK1A inh-2=29µM*;CLK2 inh=19µM*;CLK3 RBC=i;DYRK1B RBC=45µM*;CLK1 RBC=9µM*
